Test results as given in PubChem BioAssay (NCATS).
“And” between values parts separate entries of the source, which are not always exact repeats. Identical values can stand only once. Results filed as inconclusive are left out. The source made the active and inactive calls. Calls follow the shape of the full dose curve.

Experiment: qHTS Assay for Lipid Storage Modulators (AID 1519); as to activity change, negative = inhibition: % is scaled to controls: 0 for no effect and ±100 for the full control effect
Settings: Drosophila S3 cells, BODIPY lipid droplet/cell ratio, laser cytometry, cells loaded with oleic acid
From the text: NIH Molecular Libraries Probe Production Centers Network [MLPCN]
NIH Chemical Genomics Center [NCGC]
Assay Submitter (PI): Beller, Mathias; Max-Planck-Institut fur Biophysikalische Chemie
NCGC Assay Overview: Storing lipids as a reservoir for energy or the anabolism of elementary metabolites is a common feature of probably all cells and is conserved from bacteria to humans. The universal cellular lipid storage organelle is the so-called lipid storage droplet (LD). Although ubiquitous, LDs share a simple structure composed of a hydrophobic core that harbors the storage lipids, which is shielded by a droplet-specific phospholipid monolayer to which proteins are attached. The current model of LD biogenesis involves an incorporation of the lipid core into the membrane leaflets of the endoplasmic reticulum (ER) followed by a subsequent budding-like maturation of a LD, which ultimately pinches off. Once released, LD volume can increase by localized lipogenesis or fusion of existing droplets. Storage lipids are re-mobilized enzymatically by lipase activity. Lipase regulation in the adipocyte is heavily studied and involves multiple components including catecholamine signaling, the LD-associated proteins Perilipin and comparative gene identification-58 (CGI-58) and at least two lipases named hormone sensitive lipase (HSL) and adipocyte triglyceride lipase (ATGL). LD regulation outside of the adipocyte is poorly understood and only few components are known. However, there is an urgent need to learn more about ectopic fat depots as mislocalized storage of lipids, for example in the liver or muscle, is an eminent health problem associated with insulin resistance or the metabolic syndrome. We developed a laser-scanning cytometer assay to enable 1,536-well screening and combined the results of the small molecules screen with an RNAi database based on lipid storage.
NCGC Assay Protocol Summary:
We dispensed 4 uL of cells at 1.25 x 10^6 cells/mL into LoBase Aurora COC 1,536-well plates (black walled, clear bottom) with a bottle-valve solenoid-based dispenser (Aurora) to obtain 5,000 cells/well. Triacsin C (Sigma-Aldrich T-4540), an inhibitor of long-chain fatty acyl CoA synthetase that blocks synthesis of triglycerides, was used as a positive control for lipid under-storage. A total of 23 nL of compound solution of different concentrations were transferred to the assay plates using a Kalypsys pin tool equipped with a 1,536-pin array containing 10-nL slotted pins (FP1S10, 0.457-mm diameter, 50.8 mm long; V&P Scientific). One microliter of oleic acid (400 uM) was added, and the plate was lidded with stainless steel rubber gasket lined lids containing pinholes. […] Fluorescence was detected by excitation of the fluorophores with a 488-nm laser on an Acumen Explorer (TTP Lab Tech). The total intensity in channel 1 (500-530 nm) reflected lipid droplet accumulation. […] The ratio of the total intensity in PMT channel 1 over total intensity of channel 3 was also calculated. Percent activity was computed relative to an internal control (100% inhibited lipid droplet deposition due to the presence of 20 uM Triacsin C), which was added to 32 wells/plate.

[1] = measured here: cell count channel max response
[2] = measured here: lipid channel max response

SMILES: CN1CCC(=C2c3ccccc3C=Cc3ccccc32)CC1
- activity change, negative = inhibition (at 25.7 µM (top of the series)): -4.01% (inactive)
- activity change, negative = inhibition (at 57.5 µM (top of the series)): 0.516% (inactive)
- max response [1]: 4.35% and -11%
- max response [2]: -0.358% and -12.9%

SMILES: O=C(CCCN1CCC(O)(c2ccc(Cl)cc2)CC1)c1ccc(F)cc1
- activity change, negative = inhibition (at 25.7 µM (top of the series)): 0.51% (inactive)
- activity change, negative = inhibition (at 57.5 µM (top of the series)): 7.71% (inactive)
- max response [1]: -8.83% and 9.42%
- max response [2]: -10.1% and 21.7%

SMILES: Clc1ccc2c(c1)C(N1CCNCC1)=Nc1ccccc1O2
- activity change, negative = inhibition (at 25.7 µM (top of the series)): -5.1% (inactive)
- activity change, negative = inhibition (at 57.5 µM (top of the series)): 3.92% (inactive) and 1.18% (inactive)
- max response [1]: -3.99% and 1.39% and 11.5%
- max response [2]: -7.98% and 5.5% and 12.2%

SMILES: Nc1c2c(nc3ccccc13)CCCC2
- activity change, negative = inhibition (at 25.7 µM (top of the series)): 0.95% (inactive)
- activity change, negative = inhibition (at 57.5 µM (top of the series)): 2.49% (inactive)
- max response [1]: -0.801% and 25.5%
- max response [2]: -0.834% and 27.2%

SMILES: O=C(c1ccc(OCCN2CCCCC2)cc1)c1c(-c2ccc(O)cc2)sc2cc(O)ccc12
- activity change, negative = inhibition (at 25.7 µM (top of the series)): -1.98% (inactive)
- activity change, negative = inhibition (at 57.5 µM (top of the series)): 1.97% (inactive)
- max response [1]: -4.67% and -13.2%
- max response [2]: -4.93% and -10.5%

SMILES: OCCN(CCO)c1nc(N2CCCCC2)c2nc(N(CCO)CCO)nc(N3CCCCC3)c2n1
- activity change, negative = inhibition (at 25.7 µM (top of the series)): -0.0376% (inactive)
- max response [1]: -18.6%
- max response [2]: -17.7%

SMILES: NC(=O)OCC(COC(N)=O)c1ccccc1
- activity change, negative = inhibition (at 57.5 µM (top of the series)): -4.42% (inactive)
- max response [1]: -0.783%
- max response [2]: -3.41%

SMILES: NC(=O)NO
- activity change, negative = inhibition (at 57.5 µM (top of the series)): 7.16% (inactive)
- max response [1]: 21%
- max response [2]: 26.4%

SMILES: Cc1ccccc1N1C(=O)c2cc(S(N)(=O)=O)c(Cl)cc2NC1C (stereo unspecified)
- activity change, negative = inhibition (at 57.5 µM (top of the series)): 5.05% (inactive) and -0.764% (inactive)
- max response [1]: 11.3% and 51.4%
- max response [2]: 18.3% and 52%

SMILES: Nc1nnc(-c2cccc(Cl)c2Cl)c(N)n1
- activity change, negative = inhibition (at 57.5 µM (top of the series)): 1.91% (inactive)
- max response [1]: 18.9%
- max response [2]: 20.6%

SMILES: Cc1ccc(-c2cc(C(F)(F)F)nn2-c2ccc(S(N)(=O)=O)cc2)cc1
- activity change, negative = inhibition (at 57.5 µM (top of the series)): 7.63% (inactive)
- max response [1]: 18.8%
- max response [2]: 30%

SMILES: CC(COc1ccccc1)N(CCCl)Cc1ccccc1 (stereo unspecified)
- activity change, negative = inhibition (at 57.5 µM (top of the series)): 6.18% (inactive)
- max response [1]: 11.9%
- max response [2]: 23.2%
